Data from PubChem BioAssay (EPA / NIEHS).
Activity calls are given as the source filed them. Rule for the calls: active = hit-call score of the fitted dose curve at least 0.9, where 1 is the maximum; inactive = score below 0.9.

Assays:
[1] = ATG_GLI_CIS: Attagene CIS-FACTORIAL HepG2 Assay for human Zinc Finger Protein GLI1 (AID 2282945); conditions: HepG2, Attagene cis-factorial reporter mRNA, GLI element; actives raise or lower the signal
Procedure, shortened: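 Transiently transfected HepG2 cells report endogenous transcription factor activity via cis-element-driven reporter units. After 24 h compound exposure, reporter mRNA was measured by RT-PCR with capillary electrophoresis; bidirectional fitting against DMSO baseline.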

[2] = biological target: Bile acid receptor (Homo sapiens) (UniProt Q96RI1); test: ATG_IR1_CIS: Attagene CIS-FACTORIAL HepG2 Assay for human Nuclear Receptor Subfamily 1 Group H Member 4 (NR1H4), IR1 submotif (AID 2282946); conditions: IR1 reporter transcription, actives raise or lower the signal
Sequence of Bile acid receptor (Homo sapiens) (Q96RI1 whole entry, looked up): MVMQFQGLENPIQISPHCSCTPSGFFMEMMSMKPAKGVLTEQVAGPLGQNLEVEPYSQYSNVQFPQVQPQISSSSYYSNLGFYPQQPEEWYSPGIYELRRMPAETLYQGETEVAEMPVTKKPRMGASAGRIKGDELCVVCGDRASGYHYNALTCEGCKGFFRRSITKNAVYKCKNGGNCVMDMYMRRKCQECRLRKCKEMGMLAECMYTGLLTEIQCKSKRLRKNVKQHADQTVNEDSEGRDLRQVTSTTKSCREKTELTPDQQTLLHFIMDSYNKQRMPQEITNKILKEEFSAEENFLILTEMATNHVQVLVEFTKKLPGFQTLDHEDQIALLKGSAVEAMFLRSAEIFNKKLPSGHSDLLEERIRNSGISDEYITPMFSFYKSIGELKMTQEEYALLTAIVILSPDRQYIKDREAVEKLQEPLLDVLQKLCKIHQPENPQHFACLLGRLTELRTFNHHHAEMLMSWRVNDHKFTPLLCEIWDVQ
Procedure, shortened: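 HepG2 cells transiently transfected with multiple cis-promoter-driven reporter units to measure endogenous transcription factor activity; 24 h exposure. Reporter mRNA read by RT-PCR, FAM labelling, HpaI digestion and capillary electrophoresis. Bidirectional fit versus DMSO.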

[3] = ATG_ISRE_CIS: Attagene CIS-FACTORIAL HepG2 Assay for human Interferon Regulatory Factor 1 (IRF1) binding to an Interferon-Stimulated Response Element (ISRE) (AID 2282948); conditions: HepG2 ISRE cis-reporter (Attagene), mRNA transcription readout; actives raise or lower the signal
Procedure, shortened: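 Quantitation relies on labelled RT-PCR fragments separated by capillary electrophoresis. Human HepG2 cells bearing cis-promoter reporter constructs were treated 24 h; DMSO served as baseline for bidirectional fitting.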

[4] = ATG_M_32_CIS: Attagene CIS-FACTORIAL HepG2 Assay for M32 Transcription Factor (Internal Marker) (AID 2282949); conditions: HepG2 Attagene cis-factorial M32 reporter, mRNA; actives raise or lower the signal;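 note: background control marker of the multiplexed CIS panel rather than a real target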
Procedure, shortened: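 Fluorescent capillary electrophoresis peaks of HpaI-digested, FAM-labelled RT-PCR reporter products give the signal. Source: transiently transfected human liver HepG2 cells, 24 h after chemical dosing; bidirectional fitting against DMSO.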

[5] = ATG_M_06_CIS: Attagene CIS-FACTORIAL HepG2 Assay for M06 Transcription Factor (Internal Marker) (AID 2282950); conditions: HepG2 Attagene CIS-FACTORIAL M06 internal marker reporter; actives raise or lower the signal
Procedure, shortened: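 Cells (HepG2, transiently carrying cis-driven reporter units) receive chemical for 24 h before RNA isolation. Reporter cDNA is PCR-amplified, FAM-labelled by primer extension, HpaI-digested and sized on a capillary analyser.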

[6] = biological target: Hypoxia-inducible factor 1-alpha (Homo sapiens) (UniProt Q16665); test: ATG_HIF1a_CIS: Attagene CIS-FACTORIAL HepG2 Assay for human Hypoxia Inducible Factor 1 (HIF1A) (AID 2282951); conditions: HepG2 Attagene cis-factorial HIF1a reporter transcription; actives raise or lower the signal
Sequence of Hypoxia-inducible factor 1-alpha (Homo sapiens) (Q16665 whole entry, looked up): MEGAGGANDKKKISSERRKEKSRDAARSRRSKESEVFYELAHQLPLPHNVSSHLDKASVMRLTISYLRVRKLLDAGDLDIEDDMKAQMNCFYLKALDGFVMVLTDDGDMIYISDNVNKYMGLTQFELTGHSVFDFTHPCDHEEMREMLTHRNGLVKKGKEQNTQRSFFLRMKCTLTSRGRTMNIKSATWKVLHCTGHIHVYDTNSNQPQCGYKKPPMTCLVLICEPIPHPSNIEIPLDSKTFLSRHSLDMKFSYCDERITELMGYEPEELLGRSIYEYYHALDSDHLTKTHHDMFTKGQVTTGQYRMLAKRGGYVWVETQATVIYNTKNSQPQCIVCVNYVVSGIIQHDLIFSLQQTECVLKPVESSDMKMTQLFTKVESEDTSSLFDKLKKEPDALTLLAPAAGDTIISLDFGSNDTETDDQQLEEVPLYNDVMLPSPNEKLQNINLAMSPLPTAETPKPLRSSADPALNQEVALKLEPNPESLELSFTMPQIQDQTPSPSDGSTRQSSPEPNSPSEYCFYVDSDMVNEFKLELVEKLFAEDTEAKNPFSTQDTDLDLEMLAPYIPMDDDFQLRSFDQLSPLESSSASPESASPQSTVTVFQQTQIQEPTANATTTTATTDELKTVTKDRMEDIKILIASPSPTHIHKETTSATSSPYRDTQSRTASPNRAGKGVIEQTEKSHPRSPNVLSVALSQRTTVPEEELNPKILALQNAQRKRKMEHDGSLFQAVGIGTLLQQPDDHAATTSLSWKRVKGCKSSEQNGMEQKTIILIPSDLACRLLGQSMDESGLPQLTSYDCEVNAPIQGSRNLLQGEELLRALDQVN
Procedure, shortened: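 Dosed 24 h, transfected HepG2 cells yielded total RNA whose reporter transcripts were RT-PCR-amplified and sized by capillary electrophoresis using fluorescent labelling; DMSO defined baseline, with gain and loss of signal both fitted.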

[7] = biological target: Hepatocyte nuclear factor 6 (Homo sapiens) (UniProt Q9UBC0); test: ATG_HNF6_CIS: Attagene CIS-FACTORIAL HepG2 Assay for human Hepatocyte Nuclear Factor 6 (HNF6) (AID 2282952); conditions: HepG2 Attagene cis-factorial HNF6 reporter transcription; actives raise or lower the signal
Sequence of Hepatocyte nuclear factor 6 (Homo sapiens) (Q9UBC0 whole entry, looked up): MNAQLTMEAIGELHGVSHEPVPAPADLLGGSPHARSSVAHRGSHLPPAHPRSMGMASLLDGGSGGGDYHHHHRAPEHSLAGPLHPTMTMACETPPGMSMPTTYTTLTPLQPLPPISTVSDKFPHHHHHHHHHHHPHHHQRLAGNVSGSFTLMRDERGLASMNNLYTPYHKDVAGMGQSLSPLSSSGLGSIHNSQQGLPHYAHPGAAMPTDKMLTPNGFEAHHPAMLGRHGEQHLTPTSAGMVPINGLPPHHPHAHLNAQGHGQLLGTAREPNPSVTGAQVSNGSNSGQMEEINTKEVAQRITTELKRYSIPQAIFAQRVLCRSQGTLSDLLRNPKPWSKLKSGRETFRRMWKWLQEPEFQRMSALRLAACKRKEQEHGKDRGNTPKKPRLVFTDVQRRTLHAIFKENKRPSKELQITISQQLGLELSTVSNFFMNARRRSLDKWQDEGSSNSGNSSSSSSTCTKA
Procedure, shortened: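 HepG2, transient MRTU transfection (cis promoters); 24 h chemical exposure; total RNA → oligo(dT) RT → PCR → 6-FAM labelling → HpaI cut → CE; bidirectional fit vs DMSO.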

[8] = biological target: Heat shock factor protein 1 (Homo sapiens) (UniProt Q00613); test: ATG_HSE_CIS: Attagene CIS-FACTORIAL HepG2 Assay for human Heat Shock Transcription Factor 1 (HSE) (AID 2282953); conditions: HepG2 HSE cis-reporter, Attagene RNA transcription; actives raise or lower the signal
Sequence of Heat shock factor protein 1 (Homo sapiens) (Q00613 whole entry, looked up): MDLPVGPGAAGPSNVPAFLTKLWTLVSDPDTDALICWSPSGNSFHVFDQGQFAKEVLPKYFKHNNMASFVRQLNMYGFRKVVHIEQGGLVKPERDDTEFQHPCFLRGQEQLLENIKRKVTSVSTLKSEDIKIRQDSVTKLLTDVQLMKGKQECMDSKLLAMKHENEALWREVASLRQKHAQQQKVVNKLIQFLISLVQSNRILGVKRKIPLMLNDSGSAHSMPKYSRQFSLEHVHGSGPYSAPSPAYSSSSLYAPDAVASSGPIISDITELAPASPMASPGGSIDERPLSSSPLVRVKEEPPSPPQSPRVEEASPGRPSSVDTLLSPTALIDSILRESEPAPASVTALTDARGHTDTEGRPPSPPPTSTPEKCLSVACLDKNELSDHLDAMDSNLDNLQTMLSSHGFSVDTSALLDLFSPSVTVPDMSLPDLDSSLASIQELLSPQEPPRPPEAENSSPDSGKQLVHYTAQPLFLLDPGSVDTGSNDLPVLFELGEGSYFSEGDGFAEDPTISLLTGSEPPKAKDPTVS
Procedure, shortened: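 Liver-derived HepG2 cells carry transiently introduced multiple reporter units governed by cis promoters. Reporter RNA measured 24 h post-dose through reverse transcription, PCR amplification, fluorescent labelling and capillary electrophoresis, normalised to DMSO.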

[9] = ATG_MRE_CIS: Attagene CIS-FACTORIAL HepG2 Assay for human Metal Responsive Element (MRE) (AID 2282954); conditions: HepG2 MRE cis-reporter transcription, Attagene multiplex; actives raise or lower the signal
Procedure, shortened: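 HepG2 cells transiently transfected with cis-element-driven reporter units; mRNA measured 24 h after dosing. Reporter transcripts quantified by RT-PCR, FAM labelling, HpaI digestion and capillary electrophoresis; bidirectional fit versus DMSO.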

[10] = biological target: Paired box protein Pax-6 (Homo sapiens) (UniProt P26367); test: ATG_Pax6_CIS: Attagene CIS-FACTORIAL HepG2 Assay for human Paired Box 6 (PAX6) (AID 2282956); conditions: HepG2 CIS-FACTORIAL PAX6 reporter transcription, RNA readout; actives raise or lower the signal
Sequence of Paired box protein Pax-6 (Homo sapiens) (P26367 whole entry, looked up): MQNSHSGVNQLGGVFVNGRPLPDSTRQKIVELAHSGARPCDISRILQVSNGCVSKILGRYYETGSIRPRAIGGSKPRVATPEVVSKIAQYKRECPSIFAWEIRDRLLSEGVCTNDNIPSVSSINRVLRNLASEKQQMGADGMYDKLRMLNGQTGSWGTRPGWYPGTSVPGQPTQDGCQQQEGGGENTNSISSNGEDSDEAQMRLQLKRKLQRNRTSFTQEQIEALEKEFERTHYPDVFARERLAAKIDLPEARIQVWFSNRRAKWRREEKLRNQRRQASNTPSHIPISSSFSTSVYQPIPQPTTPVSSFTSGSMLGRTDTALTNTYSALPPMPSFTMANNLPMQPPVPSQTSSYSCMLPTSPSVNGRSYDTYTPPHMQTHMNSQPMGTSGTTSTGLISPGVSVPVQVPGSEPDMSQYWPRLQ
Procedure, shortened: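 After twenty-four hours of chemical exposure, transfected HepG2 cells are harvested for RNA. Cis-promoter reporter transcripts are amplified, fluorescently labelled and sized by capillary electrophoresis, with gain and loss of signal scored against DMSO.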

[11] = ATG_PXRE_CIS: Attagene CIS-FACTORIAL HepG2 Assay for human Pregnane X Receptor Element (PXRE) (AID 2282957); conditions: HepG2 Attagene CIS-FACTORIAL PXRE reporter, mRNA; actives raise or lower the signal
Procedure, shortened: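 Transfect HepG2 with MRTUs (cis promoter elements); dose chemical, incubate 24 h; isolate RNA, RT with oligo(dT), PCR, 6-FAM label, HpaI cut, CE. Gain/loss fit vs DMSO.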

[12] = ATG_PPRE_CIS: Attagene CIS-FACTORIAL HepG2 Assay for human Peroxisome Proliferator-activated Response Element (PPRE) (AID 2282958); conditions: HepG2 PPRE cis-element reporter, Attagene transcription factor profiling; actives raise or lower the signal
Procedure, shortened: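 Measured endpoint: PPRE-controlled reporter mRNA, detected by RT-PCR and capillary electrophoresis fluorescence, from transiently transfected HepG2 cells 24 h after dosing. Curves fitted in both directions using DMSO baseline.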

[13] = ATG_Sox_CIS: Attagene CIS-FACTORIAL HepG2 Assay for human SRY-box transcription factor (SOX) (AID 2282960); conditions: HepG2 Attagene cis-factorial SOX reporter, mRNA; actives raise or lower the signal
Procedure, shortened: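 Gain- or loss-of-signal endpoint, fitted bidirectionally with DMSO as negative control. Based on reporter mRNA from transfected HepG2 cells harvested 24 h post-treatment and quantified via RT-PCR and capillary electrophoresis.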

[14] = biological target: Transcription factor Sp1 (Homo sapiens) (UniProt P08047); test: ATG_Sp1_CIS: Attagene CIS-FACTORIAL HepG2 Assay for human Specificity Protein 1 (Sp1) (AID 2282961); conditions: HepG2 Sp1 cis-reporter transcription, actives raise or lower the signal
Sequence of Transcription factor Sp1 (Homo sapiens) (P08047 whole entry, looked up, the tested form may be a part): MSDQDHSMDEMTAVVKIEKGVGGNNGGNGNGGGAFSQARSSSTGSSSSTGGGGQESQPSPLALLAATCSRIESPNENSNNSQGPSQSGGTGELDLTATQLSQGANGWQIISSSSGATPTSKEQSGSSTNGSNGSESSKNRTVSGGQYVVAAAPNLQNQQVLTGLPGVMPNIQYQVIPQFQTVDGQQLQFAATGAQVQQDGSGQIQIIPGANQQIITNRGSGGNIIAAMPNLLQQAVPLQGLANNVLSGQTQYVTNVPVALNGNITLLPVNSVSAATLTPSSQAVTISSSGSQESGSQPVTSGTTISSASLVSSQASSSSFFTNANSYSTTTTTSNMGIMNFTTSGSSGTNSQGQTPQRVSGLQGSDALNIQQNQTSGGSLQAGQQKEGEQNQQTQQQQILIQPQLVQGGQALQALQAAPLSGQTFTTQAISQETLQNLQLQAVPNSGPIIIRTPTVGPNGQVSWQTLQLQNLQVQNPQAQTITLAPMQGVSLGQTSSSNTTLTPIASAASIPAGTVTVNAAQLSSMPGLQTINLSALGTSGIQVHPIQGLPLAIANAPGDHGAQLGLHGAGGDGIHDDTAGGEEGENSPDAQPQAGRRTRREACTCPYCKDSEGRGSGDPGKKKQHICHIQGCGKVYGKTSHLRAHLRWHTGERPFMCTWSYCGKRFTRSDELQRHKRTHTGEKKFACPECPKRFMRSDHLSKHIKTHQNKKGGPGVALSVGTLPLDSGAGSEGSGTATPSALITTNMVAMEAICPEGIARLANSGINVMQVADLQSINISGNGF
Procedure, shortened: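 Endpoint reflects endogenous Sp1 transcriptional activity, not an exogenous fusion protein: HepG2 cells with transfected cis-regulated reporters, 24 h dosing, RT-PCR/capillary electrophoresis mRNA read-out, DMSO-normalised bidirectional fit.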

[15] = ATG_SREBP_CIS: Attagene CIS-FACTORIAL HepG2 Assay for human Sterol Regulatory Element Binding (SREBP) (AID 2282962); conditions: HepG2 Attagene cis-factorial SREBP reporter, mRNA; actives raise or lower the signal
Procedure, shortened: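 Twenty-four hours after chemical dosing of transfected HepG2 cultures, reporter RNA was converted to cDNA, amplified, end-labelled with 6-FAM and resolved by capillary electrophoresis. Responses were fitted relative to DMSO.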

[16] = ATG_TA_CIS: Attagene CIS-FACTORIAL HepG2 Assay for human TA Basal Promoter (AID 2282964); conditions: HepG2 Attagene CIS-factorial TA basal promoter reporter; actives raise or lower the signal
Procedure, shortened: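 Background internal-marker endpoint from a 52-component HepG2 cis-reporter panel. Cells treated 24 h; reporter transcripts quantified via RT-PCR and CE fluorescence against DMSO baseline.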

[17] = ATG_GRE_CIS: Attagene CIS-FACTORIAL HepG2 Assay for human Glucocorticoid Response Elements (GRE) (AID 2282947); conditions: HepG2 GRE cis-reporter, Attagene multiplex mRNA; actives raise or lower the signal
Procedure, shortened: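 Transiently transfected HepG2 cells carrying GRE cis-reporter units (endogenous TF activity) dosed 24 h; reporter mRNA quantified by RT-PCR, 6-FAM labelling, HpaI digestion and capillary electrophoresis. Bidirectional fit versus DMSO baseline.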

[18] = ATG_RORE_CIS: Attagene CIS-FACTORIAL HepG2 Assay for human RAR-related Orphan Receptor Element (RORE) (AID 2282959); conditions: HepG2 Attagene cis-factorial RORE reporter, mRNA; actives raise or lower the signal
Procedure, shortened: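 Transiently transfected HepG2 reporter cells were treated 24 h. Reporter transcripts were detected by RT-PCR and capillary electrophoresis, with bidirectional fitting against DMSO.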

[19] = biological target: Signal transducer and activator of transcription 3 (Homo sapiens) (UniProt P40763); test: ATG_STAT3_CIS: Attagene CIS-FACTORIAL HepG2 Assay for human Signal Transducer and Activator of Transcription 3 (STAT3) (AID 2282963); conditions: HepG2, Attagene cis-factorial STAT3 reporter transcription; actives raise or lower the signal
Sequence of Signal transducer and activator of transcription 3 (Homo sapiens) (P40763 whole entry, looked up): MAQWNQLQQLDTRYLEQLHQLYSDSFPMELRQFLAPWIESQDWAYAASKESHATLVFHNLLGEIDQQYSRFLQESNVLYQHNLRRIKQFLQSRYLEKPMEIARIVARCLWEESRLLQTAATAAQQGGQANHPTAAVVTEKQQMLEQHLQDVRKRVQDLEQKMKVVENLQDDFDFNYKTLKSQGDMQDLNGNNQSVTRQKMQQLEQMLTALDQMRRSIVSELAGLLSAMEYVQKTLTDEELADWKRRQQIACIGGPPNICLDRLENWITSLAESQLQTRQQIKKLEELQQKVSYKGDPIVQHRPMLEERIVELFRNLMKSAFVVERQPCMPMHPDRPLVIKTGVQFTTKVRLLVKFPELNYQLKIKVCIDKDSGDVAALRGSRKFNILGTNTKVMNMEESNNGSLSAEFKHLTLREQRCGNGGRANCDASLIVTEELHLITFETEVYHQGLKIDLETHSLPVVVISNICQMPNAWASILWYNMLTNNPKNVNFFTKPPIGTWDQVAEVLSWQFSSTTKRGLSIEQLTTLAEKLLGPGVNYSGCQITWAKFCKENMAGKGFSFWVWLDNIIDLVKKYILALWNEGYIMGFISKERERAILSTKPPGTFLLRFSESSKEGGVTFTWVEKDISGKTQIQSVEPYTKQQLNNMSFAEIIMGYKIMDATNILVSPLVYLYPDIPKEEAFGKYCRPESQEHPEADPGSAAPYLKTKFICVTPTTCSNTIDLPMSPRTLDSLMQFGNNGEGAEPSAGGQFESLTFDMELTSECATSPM
Procedure, shortened: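 HepG2 cells transiently transfected with multiple cis-element-driven reporter units report endogenous transcription factor activity. After 24 h compound exposure, reporter mRNA is measured by RT-PCR, 6-FAM labelling, HpaI digestion and capillary electrophoresis. Fitted bidirectionally versus DMSO.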

[20] = ATG_PBREM_CIS: Attagene CIS-FACTORIAL HepG2 Assay for human Phenobarbital-responsive Enhancer Module (PBREM) (AID 2282955); conditions: HepG2 PBREM cis-reporter, Attagene multiplexed transcription; actives raise or lower the signal
Procedure, shortened: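 Transfected liver-derived HepG2 cells exposed 24 h; PBREM reporter transcript quantified via RT-PCR and capillary electrophoresis, with activity in either direction referenced to DMSO.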

Measured: AC50

CC1=CCC(C(C)(C)O)CC1 (centres undefined)
not listed: [17] | [18] | [19] | [20]
inactive: all other assays above

CC(C)(O)CCc1ccccc1
not listed: [12] | [20]
inactive: all other assays above

c1ccc2c(c1)-c1ccc3ccc4cccc5cc-2c1c3c45
active: [6] 0.0166 µM | [11] 1.02 µM | [18] 0.163 µM
inactive: all other assays above

C=CCOC(=O)/C=C\C(=O)OCC=C
active: [3] 19.7 µM | [6] 18.6 µM | [7] 28 µM | [8] 164 µM | [9] 39.5 µM | [10] 26 µM | [11] 20.1 µM | [13] 27.6 µM
not listed: [18]
inactive: all other assays above

CC(O)COCC(C)O (centres undefined)
not listed: [20]
inactive: all other assays above

CC1=C(C=O)C(C)(C)CCC1
active: [11] 1.75 µM
inactive: all other assays above

C=CC(=O)OCC(CO)(COC(=O)C=C)COC(=O)C=C
active: [2] 26 µM | [3] 7.12 µM | [4] 122 µM | [8] 161 µM | [9] 5.67 µM | [10] 11.9 µM | [16] 100 µM
not listed: [12] | [18] | [20]
inactive: all other assays above
